Assay [1] concerns the target Estrogen receptor beta (Homo sapiens) (UniProt Q92731). As to the kind of experiment: OT_ER_ERbERb_1440: Odyssey Thera (OT) 24-hour HEK293T Protein-Complementation Assay for Estrogen Receptor-beta/-beta Homodimer (AID 2283380).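 Note: scored as signal increase over DMSO baseline for both agonists and antagonists.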 The method in brief:
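HEK293T cells stably expressing ER beta LBD (aa 310-547) homodimer fragment-complementation reporter, dosed 24 h. Cells formaldehyde-fixed, Draq5-stained; gain in nuclear (agonist) or nuclear plus cytoplasmic (antagonist) fluorescence versus DMSO read by laser scanning cytometry.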

The target in assay [2] is Estrogen receptor (Homo sapiens) (UniProt P03372). The assay can be described thus: OT_ERa_GFPERaERE_0480: Odyssey Thera (OT) 8-hour HeLa Transcription Induction Assay for Estrogen Receptor (AID 2283381; active = hit-call score of the fitted dose curve at least 0.9, where 1 is the maximum; inactive = score below 0.9). The method in brief:
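An 8 h HeLa transcription-induction format with a GFP reporter under ERE control, read by fluorescence microscopy; single endpoint fitted positively with DMSO as baseline.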

For assay [3] the target is unchanged. As to the kind of experiment: OT_ERa_GFPERaERE_0120: Odyssey Thera (OT) 2-hour HeLa Transcription Induction Assay for Estrogen Receptor (AID 2283382). The gist of the method: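 Two-hour compound treatment of HeLa cells preceded microscopy imaging of an inducible fluorescent reporter. Image-based quantification gave one endpoint, analysed for signal increase relative to DMSO controls.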

Assay [4] addresses Bile acid receptor (Homo sapiens) (UniProt Q96RI1). As to the kind of experiment: OT_FXR_FXRSRC1_0480: Odyssey Thera (OT) 8-hour HEK293T Protein-Complementation Assay for Farnesoid X receptor/SRC-1 Co-activator (AID 2283383). The gist of the method:
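Readings were taken 8 h after dosing HEK293T cells in a split-reporter complementation format pairing FXR with SRC-1. Increased fluorescence relative to DMSO-treated wells defined activity.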

For assay [5] the target is unchanged. The assay can be described thus: OT_FXR_FXRSRC1_1440: Odyssey Thera (OT) 24-hour HEK293T Protein-Complementation Assay for Farnesoid X receptor/SRC-1 Co-activator (AID 2283384). The method in brief:
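Single endpoint, analysed for increased fluorescence against DMSO controls. HEK293T cells carrying FXR and SRC-1 linked to complementary reporter halves were exposed to chemicals for 24 h before reading.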

Assay [6] addresses Retinoic acid receptor RXR-alpha (Homo sapiens) (UniProt P19793). As to the kind of experiment: OT_NURR1_NURR1RXRa_0480: Odyssey Thera (OT) 8-hour HEK293T Protein Complementation Assay for Nurr1/retinoid X receptor (RXR) (AID 2283385). The gist of the method: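 Gain in fluorescent complementation signal over DMSO, measured 8 hours after chemical dosing of human kidney HEK293T cells, indicated enhanced Nurr1–RXRα association.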

For assay [7] the target is unchanged. As to the kind of experiment: OT_NURR1_NURR1RXRa_1440: Odyssey Thera (OT) 24-hour HEK293T Protein Complementation Assay for Nurr1/retinoid X receptor (RXR) (AID 2283386). The gist of the method:
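Cell-based binding reporter: HEK293T cells, 24 h exposure, fluorescence-detected fragment complementation, DMSO as baseline.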

For assay [8], the target named is human Norepinephrine Transporter (NET), SLC6A2 (gene 6530) (UniProt P23975). The assay can be described thus: NVS_TR_hNET: NovaScreen (NVS) Transporter Assay for human Norepinephrine Transporter (NET) (AID 2283377).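 Note: cell-free membrane protein extracted from CHO cells expressing human NET; displacement of radioligand from human NET seen as loss of scintillation signal.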 The method in brief:
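CHO cell extracts expressing the transporter; tritiated or iodinated tracer displaced competitively; filtration plus scintillation readout at 1 h. Single-point duplicates at 25 uM, concentration series for follow-up; activity = signal drop relative to DMSO.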

Assay [9] concerns the target Agonist Androgen Response Element (ARE), AR (gene 367) (UniProt P10275). The assay can be described thus: OT_AR_ARELUC_AG_1440: Odyssey Thera (OT) 24-hour CHO-K1 Luciferase Assay for Agonist Androgen Response Element (ARE) (AID 2283379). The method in brief: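 Gain-of-signal reporter endpoint: cells (CHO-K1, hamster) are treated 24 h, luciferin/ATP reagent added, and luminescence compared with DMSO baseline.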

The target in assay [10] is mouse Estrogen Receptor alpha (Era), Esr1 (gene 13982) (UniProt P19785). The assay can be described thus: NVS_NR_mERa: NovaScreen (NVS) Nuclear Receptor Binding Assay for mouse Estrogen Receptor alpha (Era) (AID 2283378).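 Note: hit means loss of bound radioligand signal relative to DMSO.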 The method in brief:
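Filter radiodetection of radioligand displacement from extracted receptor protein, measured 18 h post-dose. Single 25 uM concentration in duplicate initially, with concentration-series follow-up. Binding loss fitted relative to DMSO.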

For orientation: AC50 means the concentration at which the activity in the assay is half-maximal.

Results filed as inconclusive are left out. The source made the active and inactive calls. Rule for the calls, unless noted: active = hit-call score of the fitted dose curve at least 0.9, where 1 is the maximum; inconclusive = response in the unintended direction; inactive = score below 0.9.

Chain of Agonist Androgen Response Element (ARE), AR (gene 367) (P10275 whole entry, looked up): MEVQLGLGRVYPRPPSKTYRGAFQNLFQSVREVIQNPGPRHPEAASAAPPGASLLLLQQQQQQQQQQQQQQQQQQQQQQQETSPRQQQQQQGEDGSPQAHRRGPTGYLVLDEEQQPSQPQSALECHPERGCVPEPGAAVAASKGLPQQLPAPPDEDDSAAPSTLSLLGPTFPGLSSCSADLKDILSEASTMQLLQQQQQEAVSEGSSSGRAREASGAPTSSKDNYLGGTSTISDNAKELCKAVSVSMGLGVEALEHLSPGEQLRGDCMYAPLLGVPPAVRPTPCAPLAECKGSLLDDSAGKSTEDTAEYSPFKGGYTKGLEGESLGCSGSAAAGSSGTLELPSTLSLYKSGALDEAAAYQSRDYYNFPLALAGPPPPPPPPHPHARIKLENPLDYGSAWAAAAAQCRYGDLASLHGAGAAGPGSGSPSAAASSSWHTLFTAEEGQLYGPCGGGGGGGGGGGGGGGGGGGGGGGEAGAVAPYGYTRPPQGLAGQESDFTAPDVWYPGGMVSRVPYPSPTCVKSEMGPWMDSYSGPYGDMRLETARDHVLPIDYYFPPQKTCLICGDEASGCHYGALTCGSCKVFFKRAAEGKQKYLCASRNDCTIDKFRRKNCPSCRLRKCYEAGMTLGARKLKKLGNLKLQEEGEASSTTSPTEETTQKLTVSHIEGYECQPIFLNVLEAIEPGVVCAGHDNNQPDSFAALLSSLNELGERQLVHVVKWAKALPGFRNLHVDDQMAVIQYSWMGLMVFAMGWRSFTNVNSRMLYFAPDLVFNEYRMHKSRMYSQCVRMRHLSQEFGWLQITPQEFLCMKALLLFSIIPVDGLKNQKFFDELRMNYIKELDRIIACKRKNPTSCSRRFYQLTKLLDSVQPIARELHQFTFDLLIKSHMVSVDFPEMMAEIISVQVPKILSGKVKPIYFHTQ
Chain of Retinoic acid receptor RXR-alpha (Homo sapiens) (P19793 whole entry, looked up): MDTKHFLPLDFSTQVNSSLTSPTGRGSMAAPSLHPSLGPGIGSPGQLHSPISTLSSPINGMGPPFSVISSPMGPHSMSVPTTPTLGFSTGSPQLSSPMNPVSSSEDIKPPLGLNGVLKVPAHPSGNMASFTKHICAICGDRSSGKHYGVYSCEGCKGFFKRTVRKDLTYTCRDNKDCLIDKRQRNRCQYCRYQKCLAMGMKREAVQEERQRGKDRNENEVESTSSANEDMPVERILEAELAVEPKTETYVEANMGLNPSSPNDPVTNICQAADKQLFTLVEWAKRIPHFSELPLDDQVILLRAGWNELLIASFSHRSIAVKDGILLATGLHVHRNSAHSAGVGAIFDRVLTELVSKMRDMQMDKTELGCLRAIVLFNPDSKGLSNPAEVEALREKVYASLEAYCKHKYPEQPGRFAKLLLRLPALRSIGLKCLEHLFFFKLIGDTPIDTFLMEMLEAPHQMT
Chain of human Norepinephrine Transporter (NET), SLC6A2 (gene 6530) (P23975 whole entry, looked up): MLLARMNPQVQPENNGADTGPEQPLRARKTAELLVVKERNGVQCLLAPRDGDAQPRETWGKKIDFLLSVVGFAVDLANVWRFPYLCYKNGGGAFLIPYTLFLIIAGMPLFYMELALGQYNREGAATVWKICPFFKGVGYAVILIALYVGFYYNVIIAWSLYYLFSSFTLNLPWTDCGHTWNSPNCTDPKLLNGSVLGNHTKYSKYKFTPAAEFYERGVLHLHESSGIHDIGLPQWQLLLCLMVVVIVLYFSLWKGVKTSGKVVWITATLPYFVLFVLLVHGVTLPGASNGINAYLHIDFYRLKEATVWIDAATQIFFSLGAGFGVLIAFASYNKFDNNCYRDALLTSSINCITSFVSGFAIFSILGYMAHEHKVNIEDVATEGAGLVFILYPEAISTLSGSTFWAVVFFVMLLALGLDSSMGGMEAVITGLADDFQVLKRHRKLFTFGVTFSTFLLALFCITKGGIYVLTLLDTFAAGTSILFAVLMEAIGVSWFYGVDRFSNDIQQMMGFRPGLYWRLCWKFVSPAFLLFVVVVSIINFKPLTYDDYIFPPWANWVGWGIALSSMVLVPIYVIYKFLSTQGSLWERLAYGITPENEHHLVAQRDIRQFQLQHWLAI
Chain of mouse Estrogen Receptor alpha (Era), Esr1 (gene 13982) (P19785 whole entry, looked up): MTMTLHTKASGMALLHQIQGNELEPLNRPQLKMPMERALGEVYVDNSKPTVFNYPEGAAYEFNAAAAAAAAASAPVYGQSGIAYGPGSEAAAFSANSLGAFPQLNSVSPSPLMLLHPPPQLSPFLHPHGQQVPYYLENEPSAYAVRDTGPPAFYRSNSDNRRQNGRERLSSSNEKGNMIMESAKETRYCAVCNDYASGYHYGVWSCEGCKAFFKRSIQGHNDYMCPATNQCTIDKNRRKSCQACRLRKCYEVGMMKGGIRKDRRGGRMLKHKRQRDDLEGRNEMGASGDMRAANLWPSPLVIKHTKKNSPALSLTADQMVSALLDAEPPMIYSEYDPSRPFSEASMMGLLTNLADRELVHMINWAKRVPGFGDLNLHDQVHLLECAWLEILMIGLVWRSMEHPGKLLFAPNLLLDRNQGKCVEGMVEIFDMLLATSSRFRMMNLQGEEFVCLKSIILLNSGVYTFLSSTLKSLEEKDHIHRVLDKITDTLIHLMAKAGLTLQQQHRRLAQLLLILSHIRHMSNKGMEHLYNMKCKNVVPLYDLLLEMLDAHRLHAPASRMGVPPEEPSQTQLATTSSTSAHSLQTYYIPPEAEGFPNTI
Chain of Bile acid receptor (Homo sapiens) (Q96RI1 whole entry, looked up): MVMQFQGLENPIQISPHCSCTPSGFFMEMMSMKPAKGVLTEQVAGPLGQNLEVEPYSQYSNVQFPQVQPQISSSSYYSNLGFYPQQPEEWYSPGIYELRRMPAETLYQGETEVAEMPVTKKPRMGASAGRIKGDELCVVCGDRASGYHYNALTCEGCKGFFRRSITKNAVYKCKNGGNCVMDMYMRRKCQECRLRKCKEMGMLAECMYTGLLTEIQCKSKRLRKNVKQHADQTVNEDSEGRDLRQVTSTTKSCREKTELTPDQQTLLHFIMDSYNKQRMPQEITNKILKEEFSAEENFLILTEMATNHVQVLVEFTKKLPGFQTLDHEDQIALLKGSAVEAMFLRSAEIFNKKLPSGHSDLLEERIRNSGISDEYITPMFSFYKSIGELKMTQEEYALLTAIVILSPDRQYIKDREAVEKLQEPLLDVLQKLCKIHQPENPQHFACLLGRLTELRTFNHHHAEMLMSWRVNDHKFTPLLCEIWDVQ
Chain of Estrogen receptor beta (Homo sapiens) (Q92731 whole entry, looked up, the tested form may be a part): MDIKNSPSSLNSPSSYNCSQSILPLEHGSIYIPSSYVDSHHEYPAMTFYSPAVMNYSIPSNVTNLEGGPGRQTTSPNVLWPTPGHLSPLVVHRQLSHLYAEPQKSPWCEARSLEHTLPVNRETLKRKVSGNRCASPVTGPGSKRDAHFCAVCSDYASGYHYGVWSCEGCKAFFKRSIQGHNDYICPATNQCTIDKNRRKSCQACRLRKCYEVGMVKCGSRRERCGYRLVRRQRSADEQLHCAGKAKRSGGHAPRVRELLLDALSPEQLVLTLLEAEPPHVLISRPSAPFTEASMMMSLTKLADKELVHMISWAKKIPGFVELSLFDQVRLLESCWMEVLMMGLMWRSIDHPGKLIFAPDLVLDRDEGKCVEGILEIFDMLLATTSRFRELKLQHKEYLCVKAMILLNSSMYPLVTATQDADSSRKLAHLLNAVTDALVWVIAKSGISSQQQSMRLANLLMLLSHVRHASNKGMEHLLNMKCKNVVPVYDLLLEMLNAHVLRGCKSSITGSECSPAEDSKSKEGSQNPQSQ
Chain of Estrogen receptor (Homo sapiens) (P03372 whole entry, looked up): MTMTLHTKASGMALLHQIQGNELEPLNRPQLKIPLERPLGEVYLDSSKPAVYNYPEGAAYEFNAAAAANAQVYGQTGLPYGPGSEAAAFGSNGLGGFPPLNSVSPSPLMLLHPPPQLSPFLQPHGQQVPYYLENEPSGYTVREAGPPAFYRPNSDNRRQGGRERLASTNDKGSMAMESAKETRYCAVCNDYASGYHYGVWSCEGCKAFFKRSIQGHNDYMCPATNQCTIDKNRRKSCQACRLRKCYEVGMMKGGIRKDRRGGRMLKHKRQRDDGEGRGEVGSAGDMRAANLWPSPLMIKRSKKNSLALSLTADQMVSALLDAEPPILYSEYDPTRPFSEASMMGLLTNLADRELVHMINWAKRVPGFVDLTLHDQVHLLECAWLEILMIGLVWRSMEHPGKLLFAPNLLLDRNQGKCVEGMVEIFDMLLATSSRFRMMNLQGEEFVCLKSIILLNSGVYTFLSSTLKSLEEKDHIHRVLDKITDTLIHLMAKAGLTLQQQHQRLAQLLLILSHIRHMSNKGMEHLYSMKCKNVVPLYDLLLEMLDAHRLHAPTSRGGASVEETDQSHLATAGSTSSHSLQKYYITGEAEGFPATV

Consider `CCc1cc(Cc2cc(CC)c(N)c(CC)c2)cc(CC)c1N`, for which the call in assay [1], in assay [2], in [3] and in assay [5] was inactive. Further, the half-maximal activity concentration (AC50) is 11.8 µM (active) in [4] and 11.5 µM (active) in assay [6].

As for `CCCCC(CC)COC(=O)c1ccc(N(C)C)cc1` (stereo unspecified), the outcome in [1], in assay [2] and in [3] was inactive. In addition, the AC50 in assay [4] was 32.7 µM (active); in assay [5], 50 µM (active); in assay [6], 77.7 µM (active); in assay [7], 76 µM (active).

As for `Cc1cc(O)c(C(C)(C)C)cc1C(C)(C)C`, the AC50 in [8] is 16.5 µM (active).

`F[Si-2](F)(F)(F)(F)F`: the molecule was called inactive in assay [9], in assay [1], in assay [2], in assay [3], in [4] and in assay [7].

Take `CCCCCCCC/C=C\CCCCCCCC(=O)OCC(O)CO` (stereo unspecified): the outcome in assay [9], in assay [1], in [2] and in assay [3] was inactive. The AC50 in assay [4] is 70.9 µM (active); in assay [6], 71.1 µM (active); in assay [7], 90.1 µM (active).

Take `CCN(CC)c1ccc(C=O)c(O)c1`: in assay [8], the concentration at half-maximal activity (AC50) was 25 µM (active).

Consider `CCCCOC(=O)C(C)O` (stereo unspecified), for which the molecule was classed as inactive in assay [2], in assay [4] and in [6]. Besides, in assay [3], the AC50 was 2.95 µM (active).

As to `OCC1CCCO1` (stereo unspecified), the call in assay [9], in assay [1], in assay [2], in [3] and in assay [4] was inactive.

Regarding `Cc1ccc([N+](=O)[O-])c(C)c1`, the call in assay [2], in assay [3], in [5] and in assay [6] was inactive.

For the molecule `CCC(Cc1c(I)cc(I)c(N)c1I)C(=O)O` (stereo unspecified), the outcome in assay [10], in assay [2], in assay [3], in assay [4], in assay [5] and in assay [6] was inactive.

Regarding `CC(=O)CCC(C)C`, the molecule was classed as inactive in assay [2], in [3], in assay [4] and in assay [6].

Consider `CCOC(OCC)OCC`, for which the molecule was called inactive in [1], in [2], in assay [3] and in [7].

Take `Cc1ccc(O)c(-n2nc3ccccc3n2)c1`: the AC50 in [10] was 6.65 µM (active); in [4], 50 µM (active). Moreover, the molecule was called inactive in assay [1], in assay [2], in assay [3], in assay [5], in assay [6] and in [7].

In the case of `CCCCCCCCCCCCC[N+](C)(C)Cc1ccccc1`, the values for the AC50 in assay [10] and in assay [3] were 8.86 µM (active) and 18.1 µM (active), respectively. Besides, the call in assay [9], in assay [1] and in [2] was inactive.

Consider `CCN=C1C=CC(=C(c2ccc(N(CC)CC)cc2)c2ccc(N(CC)CC)cc2)c2ccccc21`, for which the result in assay [9], in [1], in [2] and in [3] was inactive.

As for `CCN=c1cc2oc3cc(NCC)c(C)cc3c(-c3ccccc3C(=O)OCC)c-2cc1C`, the AC50 in assay [10] was 25 µM (active); in assay [1], 76.4 µM (active); in [4], 1.36 µM (active); in assay [6], 0.603 µM (active); in assay [7], 0.769 µM (active). Further, the result in assay [9], in assay [2], in [3] and in assay [5] was inactive.

Turning to `CCCCCCCCn1sc(Cl)c(Cl)c1=O`, the AC50 in [10] was 25 µM (active). The call in assay [2], in assay [3], in assay [6] and in assay [7] was inactive.

For the molecule `CC(C)OC=O`, the call in assay [2], in assay [3], in [4], in [5], in [6] and in assay [7] was inactive.

`CSc1ccc(O)cc1C`: in assay [8], the AC50 was 36.4 µM (active).

With `CC(C)Nc1ccc(NC(C)C)c2c1C(=O)c1ccccc1C2=O`, the AC50 in assay [1] is 19.1 µM (active); in assay [5] it was 18.2 µM (active). Also, the molecule was called inactive in [3], in assay [6] and in assay [7].

Consider `C[C@]12CC[C@H]3C(=CCc4cc(O)ccc43)[C@@H]1CCC2=O`, for which the AC50 in assay [9] is 0.284 µM (active); in assay [4], 9.93 µM (active). Besides, the molecule was classed as inactive in [5] and in [6].

Consider `CCCCCCCC/C=C\CCCCCCCC(=O)N(C)CC(=O)O`, for which the molecule was classed as inactive in assay [10], in assay [1], in assay [2], in assay [3], in assay [5] and in assay [6]. Moreover, the concentration at half-maximal activity (AC50) in assay [4] is 72.6 µM (active).

`CCCCCCCCCCCCCC[P+](CCCC)(CCCC)CCCC`: the call in assay [10], in [9] and in assay [1] was inactive. Moreover, the AC50 in assay [2] was 10.4 µM (active); in assay [3], 12.2 µM (active).

With `O=C(c1ccccc1)c1ccc(O)cc1O`, the AC50 is 1.22 µM (active) in assay [10], 8.62 µM (active) in assay [2] and 6.29 µM (active) in assay [3]. Also, the outcome in [4], in [5] and in assay [6] was inactive.

For the molecule `CC(C)(C)c1cc(Cc2cc(C(C)(C)C)c(O)c(C(C)(C)C)c2)cc(C(C)(C)C)c1O`, the call in [1], in [2], in [3], in assay [4] and in assay [7] was inactive. The AC50 in assay [5] is 6.6 µM (active).

For the molecule `CCOC(=O)C1CC(=O)C(=C(O)C2CC2)C(=O)C1` (stereo unspecified), the call in [1], in [2], in assay [3], in [4], in assay [6] and in [7] was inactive.

Regarding `CC(C)(C)c1cc(CCC(=O)OCC(COC(=O)CCc2cc(C(C)(C)C)c(O)c(C(C)(C)C)c2)(COC(=O)CCc2cc(C(C)(C)C)c(O)c(C(C)(C)C)c2)COC(=O)CCc2cc(C(C)(C)C)c(O)c(C(C)(C)C)c2)cc(C(C)(C)C)c1O`, the molecule was called inactive in assay [10], in [1], in assay [2], in assay [3], in [4] and in [5]. The molecule was called inactive in assay [6] and in assay [7].

With `CCCCCCCCCc1ccc(OCCO)cc1`, the molecule was called inactive in assay [10], in assay [2], in [3] and in [6]. Further, the AC50 in assay [9] is 0.238 µM (active); in assay [1], 4.63 µM (active); in assay [4] it was 4.7 µM (active); in assay [5], 28.8 µM (active); in [7], 32.9 µM (active).

Take `COCCOCCC[Si](C)(O[Si](C)(C)C)O[Si](C)(C)C`: the result in assay [10], in assay [9], in assay [2], in assay [3] and in [5] was inactive. Moreover, the AC50 in assay [1] is 53.3 µM (active); in assay [4], 50 µM (active); in assay [6], 33.2 µM (active); in assay [7], 90.4 µM (active).

For the molecule `CCCCOC(=O)[C@H](C)O`, the call in assay [2], in assay [3], in [6] and in assay [7] was inactive.

For `N#Cc1ccccc1O`, the call in assay [2], in assay [3], in assay [5] and in assay [7] was inactive.

`O=C1C=CC(=O)N1c1ccccc1`: the molecule was classed as inactive in assay [10], in assay [9], in [1], in assay [2] and in [3].
